# TDP1 cell CPT: growth inhibition of DT40 Tdp1-/-;hTDP1 cells with camptothecin (screen for TDP1 inhibitors); chicken DT40 Tdp1-/-;hTDP1 cells + 20 nM CPT, ATP luminescence, 48 h; Potency, µM (top dose mostly 46.2 µM), inactives show top-dose activity change, negative = growth inhibition, actives largely listed as inhibitors; actives 12% (n = 420,000); AID 686979; also: potency is read from the fitted curve at half-maximal effect; nearly all actives have a fitted effect of over 55% in size
#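 Chicken DT40 Tdp1-/- cells stably complemented with human TDP1 were seeded at 400 cells/well in medium containing 20 nM camptothecin, exposed to pin-transferred compounds, and grown at 37 °C for at least 48 hr. Viability was read as ATP luminescence.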
# HT1080-NT tox: kills 2HG-producing HT-1080-NT fibrosarcoma cells; HT-1080-NT fibrosarcoma viability, CellTiter-Glo ATP luminescence, 48 h; Potency, µM (top dose mostly 46.1 µM), without a hit: at the highest dose activity, negative = less viability, most hits filed as cytotoxic; actives 1.6% (n = 360,000);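 also: NT is the 2HG producing partner of a matched IDH1 knockdown line; potency is read from the fitted curve at half-maximal effect; 0% = DMSO-treated cells and -100% = media-only wells without cells; nearly all actives have a fitted effect of over 55% in size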
#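 HT-1080-NT; 750 cells/well; 5% FBS RPMI; 48 h compound, 37 degrees C; CellTiter-Glo luminescence; curve fitting and curve-class assignment.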
# HT1080 IDH1KD tx: HT-1080 IDH1 knockdown cell toxicity (counter line). HT-1080 IDH1 knockdown viability, ATP luminescence, 48 h. actives 2% (n = 360,000). Potency, µM (top dose mostly 46.1 µM), for inactives: top-dose activity, negative = toxicity, actives largely listed as cytotoxic;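 also: potency is read from the fitted curve at half-maximal effect; 0% = DMSO wells and -100% = cell-free medium wells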
#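 IDH1KD HT-1080 cells, 750/well, RPMI + 5% FBS; compound pinned after 2 h settling; 48 h, 37 °C; CellTiter-Glo luminescence; % activity normalised to DMSO and no-cell wells; curves fitted, classed by r2 and efficacy.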
# DT40 TDP1 no CPT: qHTS for Inhibitors of human tyrosyl-DNA phosphodiesterase 1 (TDP1): qHTS in cells in absence of CPT. Potency, µM (highest dose often 46.2 µM), for the others: at the highest dose activity change, negative = growth inhibition, most hits filed as inhibitors. AID 686978, 2013. DT40 Tdp1-/- hTDP1 cells, no CPT, ATP luminescence, 48 h. actives 15% (n = 420,000); also: potency is read from the fitted curve at half-maximal effect; nearly all actives have a fitted effect of over 55% in size
#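 No-CPT arm: Tdp1-/-;hTDP1 DT40 cells (400/well) plus compounds, incubated ≥48 hr at 37 °C. Readout CellTiter-Glo luminescence.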
# IL1B secr inh: inhibitors of inflammasome signaling (IL-1 beta secretion) | THP-1 LPS/ATP IL-1B secretion, AlphaLISA, 16 h; stronger effect = lower value | activity change, % at 57.5 µM | actives 4.7% (n = 360,000) | AID 743279; in the data active = activity change below about -50%; inconclusive = mostly about -30% to -49%
#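 THP-1 cells pretreated 1 hr with compounds (up to 57.5 uM final), then stimulated with LPS (250 ng/mL final) plus ATP (1.25 mM final); secreted IL-1B measured by AlphaLISA after 16 hr, decreased signal indicating inhibition.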
# * marks the source's active call; other numbers are inactive results; ? = inconclusive; nt = not tested or not shown. Hits are enriched below; roughly 19% of the tested compounds scored in any of these assays. Unless noted, calls follow the shape of the dose curve; as a rule, active = well fitted curve in the direction sought with a large enough effect; inconclusive = small, poorly fitted or top-dose-only effect, or another doubt; inactive = no such curve, though single readings can be large; an effect the other way counts as inactive or inconclusive. Unless noted, % is scaled to controls: 0 for no effect and ±100 for the full control effect.
SMILES,TDP1 cell CPT,HT1080-NT tox,HT1080 IDH1KD tx,DT40 TDP1 no CPT,IL1B secr inh
CC(C)(C)NC(=O)C(c1ccc(-c2ccccc2)cc1)n1c(=O)c(-c2ccccc2)nc2ccccc21 (centres undefined),?,1.6%,-1.7%,?,11.7
CCN1CCc2[nH]c3ccccc3c2C1,-6.0%,6.1%,-4.4%,-8.2%,-8.6
COc1ccccc1N(CC(=O)N/N=C(\C)c1ccc(F)cc1)S(=O)(=O)c1ccccc1,-28.1%,5.1%,5.1%,-23.9%,24.7
COc1cc(/C=C2\SC(=O)N(CC(=O)Nc3ccccc3F)C2=O)cc(Cl)c1O,18.4µM*,?,?,13µM*,31.4
Cc1nn2c(=O)cc(COC(=O)c3cccs3)nc2s1,?,nt,nt,-0.6%,nt
COc1cc(-c2nnc3sc(Cc4ccccc4)nn23)cc(OC)c1OC,20.6µM*,-9.8%,-25.6%,?,99.9
CCC(=O)N1CCCC(C)(C(=O)Nc2ccc(OC(F)F)cc2)C1 (centres undefined),-3.3%,0.8%,4.1%,-8.3%,56.9
COc1ccc(C(=O)c2cn(Cc3ccccc3F)c3ccc(F)cc3c2=O)cc1,?,nt,nt,20.6µM*,nt
CCCCCCOC(=O)C(C#N)c1nc2ccccc2nc1N1CCOCC1 (centres undefined),?,3.5%,1.2%,18.4µM*,-12.7
CCCCN1CC[C@H]2C=CC[C@@H](C(=O)Nc3ccc(Cl)c(C(F)(F)F)c3)[C@H]2C1=O,?,13.0%,5.9%,10µM*,-22.1
Cc1ccccc1CNCCCSc1nnnn1C,-12.6%,nt,nt,-15.4%,nt
Cc1ccnc2ccccc12,1.7%,nt,nt,-2.3%,nt
CCCCOC(=O)c1ccc(Nc2ncnc3c2cnn3-c2cccc(C)c2)cc1,-25.2%,nt,nt,-14.5%,nt
CCOc1ccc(S(=O)(=O)N2CCCC(C(=O)NC3CC3)C2)cc1Cl (centres undefined),?,-2.9%,-6.3%,?,-15.4
COc1ccc(CCNC(=O)Cn2nc(C)c3c(C)n(-c4ccc(C)cc4)nc3c2=O)c(OC)c1,16.4µM*,nt,nt,?,nt
Cc1ccc(N2C(=O)CC(Sc3ncccc3C(=O)O)C2=O)cc1 (centres undefined),-4.5%,-17.4%,7.3%,5.2%,3.2
CCOC(=O)c1c(NC(=O)COc2ccc(Cl)cc2C)sc(C(C)=O)c1C,-16.1%,nt,nt,-28.8%,nt
COc1cccc(CNC(=O)c2c(OC)cc(=O)n3c2CCN(C(=O)c2ccc(C)s2)CC3)c1,9.6%,nt,nt,-1.8%,nt
CCn1c(/C=C/c2c[nH]c3ccccc23)nc2ccccc2c1=O,?,?,-17.2%,3.26µM*,34.8
Cc1ccc(NC(=S)Nc2ccc(C(C)C)cc2)cc1S(=O)(=O)N1CCCCCC1,23.1µM*,?,20.6µM*,16.4µM*,-88.9*
O=C(NC(=S)Nc1ccccc1)c1cc(-c2ccccc2)nc2ccccc12,29.1µM*,-5.9%,-11.3%,?,23.6
CCC(C)n1c(SCc2ccc([N+](=O)[O-])cc2)nc2ccsc2c1=O (centres undefined),23.1µM*,-14.5%,-11.5%,20.6µM*,?
Cc1ccc(C)c(N2CCN(C(=O)c3csc(C)c3C)CC2)c1,?,-17.7%,-3.1%,?,-10.4
CC(C)(C)CNC(=O)C1(C)CCN1C(=O)Cc1ccc(-c2ccccc2)cc1 (centres undefined),23.1µM*,-21.5%,?,18.4µM*,2.6
CC1CCc2c(sc3nnn(Cc4ccc(F)cc4)c(=O)c23)C1 (centres undefined),3.26µM*,nt,nt,25.9µM*,nt
SMILES,TDP1 cell CPT,HT1080-NT tox,HT1080 IDH1KD tx,DT40 TDP1 no CPT,IL1B secr inh
C=C(Br)CN1[C@@H](Cc2ccccc2)[C@H](O)[C@@]23C=C[C@@H](C[C@@H]2S1(=O)=O)O3,?,0.3%,5.4%,?,16.3
O=C1CSC2(C(=O)N(Cc3ccccc3)c3ccccc32)N1c1ccc(Cl)cc1 (centres undefined),16.4µM*,nt,nt,20.6µM*,nt
CCc1ccc(C2c3c(-c4ccccc4O)n[nH]c3C(=O)N2Cc2ccncc2)cc1 (centres undefined),14.6µM*,nt,nt,13µM*,nt
N#Cc1c(-c2ccccc2)cc(-c2ccccc2)nc1SCC(O)CS(=O)(=O)Cc1ccccc1 (centres undefined),10.3µM*,nt,nt,5.8µM*,nt
C/C(=N\NC(=O)C(=O)Nc1cccc(C(F)(F)F)c1)c1ccc(Cl)s1,?,5.2%,3.5%,?,-24.9
O=C(NC1CCCC1)c1ccc(CNc2c(N3CCOCC3)c(=O)c2=O)cc1,-4.8%,0.7%,-1.8%,-14.1%,-8.8
COCCN(CCOC)Cc1cc(=O)oc2cc(OC)ccc12,15.7%,27.0%,-0.2%,?,1.6
O=C(NC1CC(=O)N(c2cccc(F)c2)C1)c1ccc(S(=O)(=O)N2CCOCC2)cc1 (centres undefined),-2.9%,nt,nt,?,nt
C[N+](C)(CCCCCI)c1ccc(/C=C/c2nc3ccccc3s2)cc1,1µM*,nt,nt,0.562µM*,nt
COc1ccc(S(=O)(=O)N2CCOCC2)cc1NC(=O)CCCOc1ccccc1,-27.8%,5.1%,16.4%,-23.2%,14.5
NC(=O)COc1ccc(C(=O)/C=C2/C(=O)Nc3ccccc32)cc1,7.31µM*,-25.5%,?,2.91µM*,-100.5*
O=C(CSc1nnc2ccc3ccccc3n12)Nc1ccccc1Cl,?,nt,nt,18.4µM*,nt
Cc1ccc(S(=O)(=O)c2nnn3c2nc(NC2CCCCCC2)c2sccc23)cc1C,14.6µM*,nt,nt,20.6µM*,nt
CN(C)CCCNc1nc2cc(-c3cccc(C(F)(F)F)c3)sc2c(=O)n1C,18.4µM*,?,?,?,-65.8*
CC(C)Oc1ccccc1NC(=O)CSc1nccn1C,-10.0%,14.4%,15.0%,-13.4%,-0.1
CN1OC[C@@H]2CN[C@H](c3cccc(-c4ccccc4)c3)C[C@@H]21,?,13.0%,0.4%,-14.6%,12.7
CC(=O)N1c2ccccc2C2(O)N=C(C)SC12 (centres undefined),16.4µM*,9.5%,6.6%,?,0.0
O=C(Nc1cccc(-c2nc3cccnc3s2)c1)c1cccc(Br)c1,8.2µM*,nt,nt,8.2µM*,nt
